Laboratory results reported in PubChem BioAssay (NCI).
The panel holds about 83,000 compounds, 20% with a hit somewhere; the sample as a whole holds those more often.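 Activity criterion: percent growth below 10, measured after cells in 96-well plates were exposed to a single compound concentration for 48 hours.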 Values without a mark were called inactive. Active and inactive are the calls of the source.

Columns and labels:
Test in all cases: NCI-60 one-dose screen, 48 h (100 = growth as untreated, 0 = no growth, -100 = all killed)
Conditions in all cases: 10 µM unless noted
[1] = test system: NCI-H23 lung
[2] = test system: NCI-H226 lung
[3] = test system: NCI-H322M lung
[4] = test system: HOP-62 NSCLC
[5] = test system: NCI-H460 lung
[6] = test system: HOP-92 NSCLC
[7] = test system: NCI-H522 lung
[8] = test system: A549/ATCC NSCLC
[9] = test system: 786-0 renal
[10] = test system: COLO 205 colon
[11] = test system: DU-145 prostate
[12] = test system: K-562 leukemia
[13] = test system: MALME-3M melanoma
[14] = test system: MDA-MB-231 breast
[15] = test system: RXF 393 renal
[16] = test system: SF-268 CNS
[17] = test system: SF-295 CNS
[18] = test system: SF-539 CNS
[19] = test system: UACC-257 melanoma
[20] = test system: M14 melanoma

Compound	growth [1]	growth [2]	growth [3] [%]	growth [4]	growth [5]	growth [6]	growth [7]	growth [8] [%]	growth [9]	growth [10]	growth [11] [%]	growth [12]	growth [13]	growth [14]	growth [15]	growth [16]	growth [17]	growth [18]	growth [19]	growth [20]
CCN(CC)CCN(CCN(CC)CC)c1ccccc1	93%	94.6%	103	98.5%	107%	67.3%	79%	93.1	67.4%	97.8%	109	93%	110%	89.6%	90.8%	97.7%	111%	87.6%	93.1%	82.3%
Cc1ccccc1OCC(O)COc1ccccc1C	404%	97.9%	95.4	96.2%	96.8%	93.9%	77%	84.2	100%	98.2%	120	114%	88.5%	103%	80.5%	99.4%	98.5%	95.9%	89.2%	98.5%
CC(C)CSc1oc(-c2ccccc2)nc1S(=O)(=O)c1ccccc1	83.4%	75.7%	99	94.4%	97.2%	45.8%	70.8%	79.8	87%	109%	99.3	92.4%	95.6%	89.4%	82.6%	87.3%	84.3%	101%	92.2%	98.3%
CC(O)c1ncc(/C=C2\SC(=S)N(Cc3ccccc3)C2=O)s1 (stereo not given)	103%	97.2%	100	104%	104%	73.4%	5.34% (active)	105	87.3%	96.2%	89.2	87.9%	93.2%	94%	102%	89.8%	102%	85%	96.2%	93.8%
O=C(CN1C(=O)NC2NC(=O)NC21)N/N=C/c1ccc(Cl)cc1Cl (stereo not given)	102%	95.6%	104	114%	105%	125%	93.3%	110	96.6%	125%	113	105%	106%	109%	117%	99.6%	101%	93.3%	114%	104%
N#Cc1c(-c2cccc([N+](=O)[O-])c2)cc(-c2ccc(Nc3nc(Nc4ccc(F)cc4)nc(Nc4ccc(F)cc4)n3)cc2)nc1N	98.6%	123%	97.9	85.9%	146%	55.4%	104%	86	94.6%	117%	154	80.3%	94.7%	91.9%	-10.3% (active)	164%	102%	127%	107%	110%
COc1ccc(C2=Nc3c(N)ncnc3NC(c3cccc(Nc4ccnc5cc(C(F)(F)F)ccc45)c3)C2)cc1 (stereo not given)	70.1%	64.2%	81.3	63.7%	70.9%	31.4%	69.6%	59.8	59.4%	62.4%	80.2	15.5%	72.3%	46.3%	41%	56.9%	61.9%	70%	74.9%	66%
Cc1cccc(-n2c(C)nc3ccc(N4CCCNC4=O)cc3c2=O)c1	98.5%	96.5%	103	101%	112%	95.1%	96.4%	102	102%	105%	109	102%	102%	106%	116%	105%	101%	91.9%	105%	102%
CCN(CC)c1ccc(/C=C\c2cc(C)c3cc(C)ccc3n2)cc1	30.3%	59.5%	83	45.6%	16.8%	-10.9% (active)	28.6%	31.9	2.99% (active)	50%	61.5	13.1%	32.9%	54.2%	16.1%	40.2%	24.4%	20.1%	24.4%	15.9%
CC1(C)O[C@H]2OC3CCC(=O)CC3(O)[C@H]2O1 (stereo not given in full)	99.2%	102%	101	95.8%	101%	79.8%	92.4%	95.9	99.5%	105%	107	94.8%	104%	113%	104%	99.3%	110%	105%	96.5%	99.9%
N#Cc1c(Nc2ccc(F)cc2)n[nH]c1-c1cccs1	85.2%	88.9%	102	110%	107%	87.5%	97.1%	115	98.3%	128%	113	99.2%	108%	89.5%	112%	98%	97.7%	98.8%	120%	104%
CC1(C)CC[C@]2(C(=O)N3CCOCC3)CC[C@]3(C)C(=CC[C@@H]4[C@@]5(C)C/C(=C/c6ccncc6)C(=O)C(C)(C)[C@@H]5CC[C@]43C)[C@@H]2C1	19.5%	-20.4% (active)	40.9	19.8%	-21.8% (active)	-6.7% (active)	-1.2% (active)	15.2	26.2%	-21.1% (active)	21.7	6.99% (active)	-19.7% (active)	33.9%	-36.8% (active)	48.6%	25.4%	-7.46% (active)	14.8%	-8.66% (active)
O=C1/C(=C/c2ccccc2[N+](=O)[O-])COc2ccc(O)cc21	18.8%	66.4%	60.9	29.1%	29%	40%	-40.8% (active)	54.1	-41.3% (active)	-32.6% (active)	18.1	14.8%	-56.9% (active)	-16.2% (active)	-9.95% (active)	58.8%	81.1%	-49.9% (active)	0.865% (active)	-10.9% (active)
CC[C@H](CC[C@@H](C)[C@H]1CC[C@H]2[C@@H]3CC[C@@H]4CC(=O)/C(=C\c5ccncc5)C[C@]4(C)[C@H]3CC[C@]12C)C(C)C	99.4%	103%	98.3	99.3%	109%	91.5%	95.3%	99.2	95.7%	107%	109	97%	100%	104%	109%	107%	99.2%	103%	106%	104%
c1ccc2cc(Cn3c[n+](Cc4ccc5ccccc5c4)c4ccccc43)ccc2c1	-0.737% (active)	19.6%	34.6	3.98% (active)	-34.2% (active)	-27.7% (active)	-28.8% (active)	30.9	-68.2% (active)	-80.7% (active)	15	-49.7% (active)	-17.8% (active)	-54.1% (active)	-56.5% (active)	-30.5% (active)	6.18% (active)	17.7%	-38.6% (active)	-80.6% (active)
